Records with an inconclusive call do not appear. Active and inactive are the calls of the source. Unless noted, calls come from the whole dose curve; as a rule, active = well fitted curve in the direction sought with a large enough effect in the repeat runs; inconclusive = weak or mixed curves; inactive = no such curve, though single readings can be large; an effect the other way counts as inactive or inconclusive.
What was measured:
[1] = qHTS assay to identify small molecule agonists of the TGF-beta/Smad signaling pathway (AID 1346859; active = well fitted activation curve with a large enough effect in the signal ratio in the repeat runs, not every such curve was filed as active; the % refers to the signal ratio; note: series mostly up to about 77 µM)
Summary of the method: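 Stable Smad binding element-beta-lactamase HEK 293T cells; 5 hr compound exposure at 37 C under 5% CO2; 2 hr room-temperature substrate step; fluorescence excited at 405 nm, collected at 460 nm and 530 nm.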

[2] = biological target: Thyrotropin-releasing hormone receptor (Homo sapiens) (UniProt P34981); test: qHTS assay to identify small molecule antagonists of the thyrotropin-releasing hormone receptor (TRHR) signaling pathway (AID 1346877; active = well fitted inhibition curve with a large enough effect in the repeat runs, not every such curve was filed as active; note: series mostly up to about 51 µM)
Summary of the method: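 Screening used HEK293 cells engineered with TRHR, with a brief 5 min room-temperature compound exposure preceding addition of TRH to 1 nM. The read-out was kinetic calcium-dye fluorescence, concentration-response from 15 doses in triplicate.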

[3] = biological target: Thyrotropin-releasing hormone receptor (Homo sapiens) (UniProt P34981); test: qHTS assay to identify small molecule agonists of the thyrotropin-releasing hormone receptor (TRHR) signaling pathway (AID 1346891; calls by dose curve;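 note: HEK293 cells expressing TRHR with calcium dye readout; series mostly up to about 58 µM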)
Summary of the method: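 In 1536-format, 1500 TRHR-Hek293 cells per well grew 18 h, took up calcium dye for 2 h at 37 °C, received compound, and were read kinetically; 15-point titrations, triplicates.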

[4] = Human pregnane X receptor (PXR) small molecule agonists, qHTS cell viability counter screen (AID 1346977); note: nearly all actives have a fitted effect of over 50% in size
Summary of the method: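 Readout is CellTiter-Fluor fluorescence from PXR-Luc HepG2 cells. Plated cells rested 5hr, then were treated with compounds for 24hr at 37C and 5% CO2, with reagent present during the last hour.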

[5] = Caspase-3/7 induction in HepG2 cells by small molecules, qHTS assay (AID 1346978); note: nearly all actives have a fitted effect of over 15% in size
Summary of the method: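 Wild-type HepG2 cells, 2,000/well, settled 5 hr at 37 C and 5% CO2, then compound-treated for 17 hr; caspase-3/7 activity read by luminescent Caspase-Glo 3/7 after 30 min at room temperature.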

[6] = Caspase-3/7 induction in CHO-K1 cells by small molecules, qHTS cell viability counter screen (AID 1346979); note: nearly all actives have a fitted effect of over 35% in size
Summary of the method: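 To flag cytotoxic compounds, treated CHO-K1 wild-type cells were given CellTiter-Fluor at 16hr and read fluorescently after 1hr at 37C; the caspase-3/7 luminescence was measured in these same wells.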

[7] = Caspase-3/7 induction in CHO-K1 cells by small molecules, qHTS assay (AID 1346980); note: nearly all actives have a fitted effect of over 15% in size
Summary of the method: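 Wild-type CHO-K1 cells exposed to compounds for 17hr at 37 C, 5% CO2. Caspase-3/7 activity then measured by Caspase-Glo 3/7 luminescence after 30min at room temperature.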

[8] = Caspase-3/7 induction in HepG2 cells by small molecules, qHTS cell viability counter screen (AID 1346981); note: series mostly up to about 92 µM; nearly all actives have a fitted effect of over 30% in size
Summary of the method: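 Multiplexed with the caspase-3/7 assay: HepG2 cells, 16 hr compound treatment, CellTiter-Fluor viability detection by fluorescence.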

[9] = biological target: Nuclear receptor subfamily 1 group I member 2 (Homo sapiens) (UniProt O75469); test: Human pregnane X receptor (PXR) small molecule agonists, qHTS assay (AID 1346982); note: nearly all actives have a fitted effect of over 35% in size
Summary of the method: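 We seeded PXR-Luc HepG2 cells in assay medium containing 5% charcoal-stripped FBS, added compounds 5 hr later, incubated 24 hr, and read luminescence with ONE-Glo reagent.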

[10] = biological target: Nuclear receptor subfamily 1 group I member 2 (Rattus norvegicus) (UniProt Q9R1A7); test: Rat pregnane X receptor (rPXR) activation by small molecules, qHTS assay (AID 1346983); details: rPXR luciferase reporter cells, One-Glo luminescence, 24 h; hits give high values; note: nearly all actives have a fitted effect of over 20% in size
Summary of the method: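 Cell-based rPXR activation assay: rPXR cells, 2,000 per well, rested 5hr at 37 C, then exposed to compounds in DMSO for 24 hr at 37 C. Luciferase activity read by One-Glo luminescence after 30 min at room temperature.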

[11] = biological target: Nuclear receptor subfamily 1 group I member 2 (Homo sapiens) (UniProt O75469); test: CYP3A4 induction through human pregnane X receptor (PXR) by small molecules, qHTS assay (AID 1346984); note: nearly all actives have a fitted effect of over 40% in size
Summary of the method: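 qHTS, concentration-response format: HepG2 DPX-2 line, PXR/CYP3A4-luc. Exposure 24 h, 37C. Substrate Luciferin-IPA 3uM final, 3 h. Detection One-Glo, 30 min RT.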

[12] = biological target: Nuclear receptor subfamily 1 group I member 2 (Homo sapiens) (UniProt O75469); test: Human pregnane X receptor (PXR) activation by small molecules, qHTS assay (AID 1346985); note: nearly all actives have a fitted effect of over 40% in size
Summary of the method: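 DPX-2 cells (HepG2 co-transfected with a PXR response element and a CYP3A4-promoter luciferase construct) were seeded at 2,000 per well, rested 5 hr at 37C, then exposed to DMSO-dissolved compounds for 24 hr. Activation was read as luciferase luminescence.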

[13] = biological target: Cytochrome P450 2D6 (Homo sapiens) (UniProt P10635); test: Cytochrome P450 Family 2 Subfamily D Member 6 (CYP2D6) small molecule antagonists: luciferase reporter qHTS assay (AID 1671196); note: series mostly up to about 120 µM; nearly all actives have a fitted effect of over 50% in size
Summary of the method: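 Luminescence (RLU), read 20 min after detection reagent, indicated CYP2D6 conversion of proluciferin to luciferin during a 1 h NADPH-dependent reaction at room temperature.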

[14] = biological target: Cytochrome P450 2C19 (Homo sapiens) (UniProt P33261); test: Cytochrome P450 Family 2 Subfamily C Member 19 (CYP2C19) small molecule antagonists: luciferase reporter qHTS assay (AID 1671197); note: series mostly up to about 120 µM; nearly all actives have a fitted effect of over 65% in size
Summary of the method: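 Relative luminescence units recorded 20 min after the detection reagent stopped a 1 h, 37C CYP2C19 reaction on proluciferin substrate, which was started by NADPH regeneration following 10 min room-temperature compound preincubation; ketoconazole positive control.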

[15] = biological target: Cytochrome P450 2C9 (Homo sapiens) (UniProt P11712); test: Cytochrome P450 Family 2 Subfamily C Member 9 (CYP2C9) small molecule antagonists: luciferase reporter qHTS assay (AID 1671198); note: series mostly up to about 120 µM; nearly all actives have a fitted effect of over 50% in size
Summary of the method: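 P450-Glo proluciferin substrate with CYP2C9 enzyme; 10 min RT preincubation, then NADPH regeneration 1 h at 37C; luciferin detection reagent 20 min RT, luminescence in relative luminescence units.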

[16] = biological target: Cytochrome P450 1A2 (Homo sapiens) (UniProt P05177); test: Cytochrome P450 Family 1 Subfamily A Member 2 (CYP1A2) small molecule antagonists: luciferase reporter qHTS assay (AID 1671199); note: series mostly up to about 120 µM; nearly all actives have a fitted effect of over 50% in size
Summary of the method: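 CYP1A2 turnover of a luminogenic substrate was quantified after 1 h with NADPH regeneration at room temperature. Furafylline served as positive control.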

[17] = biological target: Voltage-gated inwardly rectifying potassium channel KCNH2 (Homo sapiens) (UniProt Q12809); test: Human Ether-a-go-go-Related Gene (hERG) channel small molecule antagonists: fluorescence cell-based qHTS assay (AID 1671200)
Summary of the method: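 Measured: Tl+ flux via fluorescence (480/540 nm) in hERG-expressing U2OS cells after 1 h dye loading at room temperature.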

[18] = biological target: Cytochrome P450 3A4 (Homo sapiens) (UniProt P08684); test: Cytochrome P450 Family 3 Subfamily A Member 4 (CYP3A4) small molecule antagonists: luciferase reporter qHTS assay (AID 1671201)
Summary of the method: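 Setup: enzyme-substrate mix, compound pin transfer, 10 min RT. Reaction: NADPH regeneration solution, 1 h RT. Readout: detection reagent stops turnover, luminescence measured after 20 min, expressed in relative luminescence units.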
% is set by controls: 0 for no effect and ±100 for the full control effect.

Chain of Cytochrome P450 2D6 (Homo sapiens) (P10635 whole entry, looked up): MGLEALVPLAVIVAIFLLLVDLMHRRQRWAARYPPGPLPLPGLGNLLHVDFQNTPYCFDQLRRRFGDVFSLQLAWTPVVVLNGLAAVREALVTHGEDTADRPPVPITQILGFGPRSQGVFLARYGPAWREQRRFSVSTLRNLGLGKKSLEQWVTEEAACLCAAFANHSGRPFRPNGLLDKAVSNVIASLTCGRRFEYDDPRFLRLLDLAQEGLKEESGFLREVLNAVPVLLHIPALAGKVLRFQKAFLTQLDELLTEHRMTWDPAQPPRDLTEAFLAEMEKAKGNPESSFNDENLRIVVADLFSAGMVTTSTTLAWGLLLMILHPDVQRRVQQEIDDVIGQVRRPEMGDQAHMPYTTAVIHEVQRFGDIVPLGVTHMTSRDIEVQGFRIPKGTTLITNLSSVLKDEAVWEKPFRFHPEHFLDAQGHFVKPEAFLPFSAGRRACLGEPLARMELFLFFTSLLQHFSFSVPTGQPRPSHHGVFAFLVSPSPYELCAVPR
Chain of Voltage-gated inwardly rectifying potassium channel KCNH2 (Homo sapiens) (Q12809 whole entry, looked up): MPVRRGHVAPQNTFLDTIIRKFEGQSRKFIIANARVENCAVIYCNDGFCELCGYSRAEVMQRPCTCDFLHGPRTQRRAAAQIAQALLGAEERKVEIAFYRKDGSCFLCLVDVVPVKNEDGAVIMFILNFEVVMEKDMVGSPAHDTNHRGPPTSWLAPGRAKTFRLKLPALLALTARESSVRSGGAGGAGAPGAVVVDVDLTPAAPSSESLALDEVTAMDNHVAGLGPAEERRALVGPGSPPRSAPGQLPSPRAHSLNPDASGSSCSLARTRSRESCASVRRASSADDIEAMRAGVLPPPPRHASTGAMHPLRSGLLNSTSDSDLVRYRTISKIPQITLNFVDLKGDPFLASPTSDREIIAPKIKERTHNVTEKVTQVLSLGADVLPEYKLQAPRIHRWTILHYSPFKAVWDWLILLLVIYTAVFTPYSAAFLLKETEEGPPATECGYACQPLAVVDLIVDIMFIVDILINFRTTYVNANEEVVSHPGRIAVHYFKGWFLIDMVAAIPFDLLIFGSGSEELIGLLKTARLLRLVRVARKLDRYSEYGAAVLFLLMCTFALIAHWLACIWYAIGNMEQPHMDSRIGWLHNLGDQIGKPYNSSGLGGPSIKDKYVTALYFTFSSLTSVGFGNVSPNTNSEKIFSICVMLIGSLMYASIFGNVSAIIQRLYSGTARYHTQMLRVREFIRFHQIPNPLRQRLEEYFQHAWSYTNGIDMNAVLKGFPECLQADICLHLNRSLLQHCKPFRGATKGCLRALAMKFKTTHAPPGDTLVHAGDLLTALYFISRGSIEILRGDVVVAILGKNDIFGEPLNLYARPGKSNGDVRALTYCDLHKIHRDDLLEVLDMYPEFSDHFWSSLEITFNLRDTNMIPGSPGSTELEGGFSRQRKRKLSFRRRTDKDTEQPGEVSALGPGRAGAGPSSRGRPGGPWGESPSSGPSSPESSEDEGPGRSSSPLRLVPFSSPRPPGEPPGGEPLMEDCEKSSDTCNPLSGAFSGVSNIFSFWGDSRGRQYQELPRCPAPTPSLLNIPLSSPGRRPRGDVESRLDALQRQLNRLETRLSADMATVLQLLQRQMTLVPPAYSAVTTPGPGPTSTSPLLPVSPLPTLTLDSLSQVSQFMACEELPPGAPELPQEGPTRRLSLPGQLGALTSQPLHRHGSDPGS
Chain of Cytochrome P450 2C9 (Homo sapiens) (P11712 whole entry, looked up): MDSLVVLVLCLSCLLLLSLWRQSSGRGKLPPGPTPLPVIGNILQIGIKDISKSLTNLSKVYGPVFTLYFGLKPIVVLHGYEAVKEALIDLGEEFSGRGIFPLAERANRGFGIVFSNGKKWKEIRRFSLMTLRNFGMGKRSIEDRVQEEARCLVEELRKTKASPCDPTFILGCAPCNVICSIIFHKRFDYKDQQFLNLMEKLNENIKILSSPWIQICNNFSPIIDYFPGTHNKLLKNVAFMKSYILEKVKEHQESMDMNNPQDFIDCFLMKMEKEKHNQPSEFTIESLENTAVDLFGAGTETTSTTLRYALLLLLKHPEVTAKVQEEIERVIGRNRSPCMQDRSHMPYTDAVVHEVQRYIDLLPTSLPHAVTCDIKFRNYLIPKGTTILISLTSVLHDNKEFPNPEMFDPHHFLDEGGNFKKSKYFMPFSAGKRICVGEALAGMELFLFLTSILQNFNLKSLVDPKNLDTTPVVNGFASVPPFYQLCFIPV
Chain of Cytochrome P450 3A4 (Homo sapiens) (P08684 whole entry, looked up): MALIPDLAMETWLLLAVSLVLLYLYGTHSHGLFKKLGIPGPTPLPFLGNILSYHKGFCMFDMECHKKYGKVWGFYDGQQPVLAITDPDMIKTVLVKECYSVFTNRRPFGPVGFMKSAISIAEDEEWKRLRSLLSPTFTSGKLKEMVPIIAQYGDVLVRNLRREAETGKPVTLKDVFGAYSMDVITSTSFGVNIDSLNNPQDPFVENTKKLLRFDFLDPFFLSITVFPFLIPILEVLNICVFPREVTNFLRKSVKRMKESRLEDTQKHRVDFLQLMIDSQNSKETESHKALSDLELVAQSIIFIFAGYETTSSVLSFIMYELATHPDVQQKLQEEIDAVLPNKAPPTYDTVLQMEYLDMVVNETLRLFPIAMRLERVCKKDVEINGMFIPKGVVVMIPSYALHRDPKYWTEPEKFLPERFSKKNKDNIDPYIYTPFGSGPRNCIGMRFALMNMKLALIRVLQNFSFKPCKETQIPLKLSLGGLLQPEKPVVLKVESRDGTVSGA
Chain of Nuclear receptor subfamily 1 group I member 2 (Homo sapiens) (O75469 whole entry, looked up): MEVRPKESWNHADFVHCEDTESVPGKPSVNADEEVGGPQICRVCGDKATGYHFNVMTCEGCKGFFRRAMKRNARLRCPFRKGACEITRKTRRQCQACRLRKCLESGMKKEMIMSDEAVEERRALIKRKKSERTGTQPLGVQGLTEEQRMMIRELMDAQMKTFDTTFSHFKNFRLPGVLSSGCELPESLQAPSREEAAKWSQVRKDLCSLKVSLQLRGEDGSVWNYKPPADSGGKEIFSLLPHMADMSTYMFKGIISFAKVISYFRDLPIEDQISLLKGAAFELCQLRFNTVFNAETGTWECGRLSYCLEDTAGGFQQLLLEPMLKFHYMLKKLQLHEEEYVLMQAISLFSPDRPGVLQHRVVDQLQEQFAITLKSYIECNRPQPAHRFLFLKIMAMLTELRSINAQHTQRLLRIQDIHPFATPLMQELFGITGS
Chain of Cytochrome P450 2C19 (Homo sapiens) (P33261 whole entry, looked up): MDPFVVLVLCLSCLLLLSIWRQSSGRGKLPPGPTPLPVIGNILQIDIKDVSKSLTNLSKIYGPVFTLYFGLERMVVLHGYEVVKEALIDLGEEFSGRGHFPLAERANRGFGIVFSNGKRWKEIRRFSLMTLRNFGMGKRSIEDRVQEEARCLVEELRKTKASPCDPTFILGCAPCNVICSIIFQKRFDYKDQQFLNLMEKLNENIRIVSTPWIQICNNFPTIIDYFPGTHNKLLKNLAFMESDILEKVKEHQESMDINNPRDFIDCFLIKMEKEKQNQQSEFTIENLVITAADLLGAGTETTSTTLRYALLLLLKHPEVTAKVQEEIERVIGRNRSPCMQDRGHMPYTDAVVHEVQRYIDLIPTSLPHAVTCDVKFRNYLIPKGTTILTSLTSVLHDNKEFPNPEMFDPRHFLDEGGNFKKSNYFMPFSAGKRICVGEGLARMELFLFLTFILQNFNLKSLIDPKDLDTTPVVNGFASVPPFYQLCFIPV
Chain of Thyrotropin-releasing hormone receptor (Homo sapiens) (P34981 whole entry, looked up): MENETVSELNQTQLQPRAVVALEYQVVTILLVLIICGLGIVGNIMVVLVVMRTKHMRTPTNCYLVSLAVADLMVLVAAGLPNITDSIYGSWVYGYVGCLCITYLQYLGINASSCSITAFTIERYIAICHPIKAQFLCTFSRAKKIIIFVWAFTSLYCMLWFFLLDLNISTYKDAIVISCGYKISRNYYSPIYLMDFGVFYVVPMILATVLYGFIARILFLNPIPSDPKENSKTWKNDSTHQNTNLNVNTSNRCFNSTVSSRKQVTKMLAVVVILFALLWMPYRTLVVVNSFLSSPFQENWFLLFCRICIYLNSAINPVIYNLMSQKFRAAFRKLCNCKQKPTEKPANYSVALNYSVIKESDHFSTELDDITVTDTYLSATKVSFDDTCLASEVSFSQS
Chain of Cytochrome P450 1A2 (Homo sapiens) (P05177 whole entry, looked up): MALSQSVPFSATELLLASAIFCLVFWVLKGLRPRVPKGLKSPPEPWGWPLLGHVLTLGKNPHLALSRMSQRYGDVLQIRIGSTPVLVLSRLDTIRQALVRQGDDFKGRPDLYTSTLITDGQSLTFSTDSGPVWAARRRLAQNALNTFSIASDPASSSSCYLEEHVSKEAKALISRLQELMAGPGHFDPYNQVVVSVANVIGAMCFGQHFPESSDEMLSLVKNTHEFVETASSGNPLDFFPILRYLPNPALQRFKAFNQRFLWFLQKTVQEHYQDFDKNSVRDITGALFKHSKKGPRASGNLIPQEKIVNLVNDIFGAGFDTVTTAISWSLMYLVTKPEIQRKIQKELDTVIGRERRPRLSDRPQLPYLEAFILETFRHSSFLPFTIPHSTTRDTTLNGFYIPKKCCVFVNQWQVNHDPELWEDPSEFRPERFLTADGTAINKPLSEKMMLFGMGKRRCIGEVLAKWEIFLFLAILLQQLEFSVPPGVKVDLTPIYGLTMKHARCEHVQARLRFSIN
Chain of Nuclear receptor subfamily 1 group I member 2 (Rattus norvegicus) (Q9R1A7 whole entry, looked up): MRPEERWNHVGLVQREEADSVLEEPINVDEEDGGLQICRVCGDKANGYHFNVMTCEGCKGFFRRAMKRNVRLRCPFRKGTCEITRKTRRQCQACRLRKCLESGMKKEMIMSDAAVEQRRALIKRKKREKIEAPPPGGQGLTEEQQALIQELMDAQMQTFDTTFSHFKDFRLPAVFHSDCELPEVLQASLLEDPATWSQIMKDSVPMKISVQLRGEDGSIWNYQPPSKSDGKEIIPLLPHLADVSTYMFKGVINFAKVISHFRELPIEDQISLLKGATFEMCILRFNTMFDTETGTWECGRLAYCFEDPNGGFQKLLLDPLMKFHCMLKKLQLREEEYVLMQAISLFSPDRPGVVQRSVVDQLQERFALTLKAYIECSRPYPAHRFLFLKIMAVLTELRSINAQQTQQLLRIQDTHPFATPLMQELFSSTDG

O=C(CN1CCNCC1)NC1CCCCC1
inactive: outcome [1] | outcome [2] | outcome [3] | outcome [4] | outcome [5] | Potency [6] | outcome [7] | outcome [8] | Potency [9] | max activation [10] -3.24% | Potency [11] | Potency [12] | Potency [13] | Potency [14] | Potency [15] | Potency [16] | Potency [17] | Potency [18]

CC1OCCC1=O (configuration not stated)
inactive: outcome [1] | outcome [2] | outcome [3] | outcome [4] | outcome [5] | Potency [6] | outcome [7] | outcome [8] | Potency [9] | Potency [13] | Potency [14] | Potency [15] | Potency [16] | Potency [17] | Potency [18]

CC(=O)O[C@H]1C[C@@H]2CC[C@@]1(C)C2(C)C
inactive: outcome [1] | outcome [2] | outcome [3] | outcome [4] | outcome [5] | Potency [6] | outcome [7] | outcome [8] | Potency [9] | Potency [13] | Potency [14] | Potency [15] | Potency [17] | Potency [18]

C[C@]12CCC(=O)C=C1CC[C@H]1[C@@H]3CC[C@](O)(C(=O)CO)[C@@]3(C)C[C@H](O)[C@@]12F
inactive: outcome [1] | outcome [2] | outcome [3] | outcome [4] | outcome [5] | Potency [6] | outcome [7] | outcome [8] | Potency [9] | Potency [11] | Potency [12] | Potency [13] | Potency [14] | Potency [16] | Potency [17]
